Measured values reported in the supplement of paper PMC6718421.

Tested on: Caenorhabditis elegans N2 (wild type)
Assay: animals with crystals or spheres in anterior pharynx; higher = more object (crystal/sphere) accumulation
Details: 30 µM; 48 h; genotype: wild type N2; stage: L1 start
Description: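 Synchronized wild-type (N2) C. elegans L1 larvae (50 per well) were incubated in liquid NGM with E. coli HB101 and 30 uM of each wactive for 48 h. Live worms were scored by DIC and polarized-light microscopy for birefringent crystals or non-birefringent spheres in the anterior pharynx. At least 3 biological replicates were run with at least 20 worms each; the value is the mean % of animals carrying objects.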

Compound	animals
Fc1ccc(N2CCN(Cc3cccc(Br)c3)CC2)cc1 [wact-30]	0%
CCOc1ccc(/C=C/[N+](=O)[O-])cc1 [wact-385]	0%
